Measurements: the supplement of paper PMC3334620
Whole data set: some 33,000 sequences, median “E-score (-0.5 to 0.5)” near -0.016, cut for the highest 2% near 0.3. For the sample, the highest values were picked, then their nearest neighbours and some sequences at random.

These sequences were tested against T1, Yer184c (UniProt P39961) (assay: PBM E-score (8-mer binding enrichment) (E-score (-0.5 to 0.5)); higher = stronger / more preferred TF binding). Details: protein concentration: 100 nM; construct: GST-full length.
T1 sequence: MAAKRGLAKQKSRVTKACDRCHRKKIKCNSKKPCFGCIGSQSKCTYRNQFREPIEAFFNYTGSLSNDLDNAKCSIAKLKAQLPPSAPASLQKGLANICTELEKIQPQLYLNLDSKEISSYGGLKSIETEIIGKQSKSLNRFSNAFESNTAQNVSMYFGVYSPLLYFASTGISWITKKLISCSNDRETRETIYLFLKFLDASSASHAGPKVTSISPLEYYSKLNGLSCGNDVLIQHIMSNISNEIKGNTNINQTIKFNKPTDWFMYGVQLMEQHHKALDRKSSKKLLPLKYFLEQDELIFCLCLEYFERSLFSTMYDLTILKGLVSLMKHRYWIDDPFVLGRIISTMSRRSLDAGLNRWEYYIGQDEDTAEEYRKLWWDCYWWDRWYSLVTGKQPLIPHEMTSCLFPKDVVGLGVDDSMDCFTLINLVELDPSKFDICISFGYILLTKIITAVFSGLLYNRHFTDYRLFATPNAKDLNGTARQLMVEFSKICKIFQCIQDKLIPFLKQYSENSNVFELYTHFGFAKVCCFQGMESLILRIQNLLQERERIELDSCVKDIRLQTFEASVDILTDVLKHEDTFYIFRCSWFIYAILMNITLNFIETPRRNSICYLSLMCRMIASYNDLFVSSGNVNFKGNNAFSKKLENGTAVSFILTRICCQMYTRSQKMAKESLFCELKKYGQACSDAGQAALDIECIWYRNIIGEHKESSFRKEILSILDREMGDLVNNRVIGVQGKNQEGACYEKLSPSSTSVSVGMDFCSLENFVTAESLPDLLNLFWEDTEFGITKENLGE
Procedure, shortened: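 Universal all-10-mer Agilent arrays, double-stranded by primer extension on fresh or once-stripped slides, were probed with about 100-200 nM GST-tagged yeast transcription factors made by PURExpress. Fluorescent anti-GST detected bound protein, and masliner normalised the scans. E-scores from the Universal PBM Analysis Suite were given to each ungapped eight-base word pooled with its reverse complement.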

Sequence	PBM E-score
ATTTCCCC	-0.166
ATTGTTCC	0.267
ACTTCCGG	0.335
CGATAGCA	-0.114
CCGGGACC	0.342
ACAAGTAG	-0.201
TCCGGACA	0.431
GATCGGAC	0.322
CCTGAGTC	-0.0246
GATGCCGA	0.319
ATGTGCCG	0.18
CGATATTA	0.343
CTATATCC	-0.119
ATCCGATA	0.266
TCGGACAA	0.378
CCGAAGAA	0.345
ATCAGCCC	-0.386
AACTAGTG	-0.0163
CCCCGGCA	0.0621
AAGCTATC	0.191
ATTGAGTA	0.191
CTCGCGAC	-0.064
AGCCAAGG	-0.16
CGGATGAG	0.171
CGATGCGA	-0.0338

Sequence	PBM E-score
AAAGGGCA	-0.226
CGGCCTTC	0.33
ACAAGAAG	0.048
AATCCTGA	0.0482
CCCGGAAG	0.259
CCGGACCC	0.235
CCGATTCC	0.164
GCCAACAC	0.0745
CGGCCGCA	0.277
CATGCCTA	-0.261
ATGGAGAC	-0.176
CAAACAAG	0.0388
CGACGCCG	0.239
GCGGTTAA	0.0539
CTGTGCTA	-0.119
ATTGCCCA	-0.102
CCGATTCA	0.0391
ATCGGATC	0.298
ACCGGCAC	0.363
CATCGGCC	0.115
CCTCGGAG	0.277
CCGGAATC	0.336
ACGCCGGA	0.227
AATGCTCG	-0.0329
GTATCGGA	0.208

Sequence	PBM E-score
CACCCGGA	0.237
AGTCCGAT	0.19
AGGAAATA	0.249
ACAGTAAG	-0.0845
GCTTCGTA	-0.148
AATGCCTG	-0.123
ATTTCTTC	0.315
CCCGGGAA	0.272
AATAATAC	0.232
AAATTTGT	0.213
CCTCGGAA	0.28
AAATCCGC	-0.00733
CTGCCGTA	-0.00407
AGGCATTA	-0.187
TCCGTTAA	0.305
GCCGGACA	0.36
CCCCAAAG	-0.253
AACCGAAA	0.345
ACCGGTAA	0.217
AATTCGGG	0.103
TAATATAA	0.339
ACCTTACG	0.00591
AGGCTTTA	-0.154
GCCGAGAA	0.368
GACGGATC	0.115

Sequence	PBM E-score
AAATGCCC	-0.175
ATGTCCGC	-0.0241
ATATCGGA	0.277
TAACCGGA	0.279
GAATCGGC	0.254
CAAAATGA	0.0065
AAAGCTTT	0.237
AAATATAC	0.0721
TATGCCGA	0.28
CTAGGCAC	-0.14
CCGTGCCG	0.312
CATAATTA	0.233
CGGGAAAC	0.286
AGCCGGCC	0.333
ACCTTCAT	-0.00129
ACCCGGAC	0.055
CGCCATGA	-0.155
AGTCGTGG	-0.191
AATCCGGC	0.3
CCTCCGCA	-0.247
AAAGGCAT	0.141
CCCACGAA	-0.0234
AGTGAGAT	-0.107
AGCCGGAG	0.402
CGATGCTA	0.084

Sequence	PBM E-score
CGGAATTC	0.277
ATCCCCGG	0.185
CTATATTC	-0.0128
ATGCGGCC	0.109
ACCAAAGC	0.0124
AATGCCGA	0.378
TATTAATA	-0.00461
ATCCCGGA	0.274
GACAAAAC	0.0933
ATGTTCCG	0.347
GCCGGATA	0.354
GCTGAACC	0.0738
ACTCGGCG	0.325
GCCCGAGA	0.24
TACTCCGA	0.262
GTCGGAAA	0.318
ACCGGCCT	0.0901
ATCCGATG	0.327
ACGGCCGT	0.176
ATCCGAGG	0.182
CCGGTCCA	0.0407
AATCCTCA	-0.0565
CACCGGAG	0.173
ATCCCTAG	-0.0477
AATAATTA	0.299

Sequence	PBM E-score
AGTTCCGA	0.313
GGCGCCTA	-0.0826
ATTGTTCA	0.112
ACTAGCGG	-0.0521
CCTACCAA	0.0704
GGTCCGCA	0.151
TACGGATA	0.195
CAACGGAG	0.0267
CAACTCCG	0.197
ATTCCCCG	0.117
AGTGCCTG	-0.132
CCTTCGCA	-0.0813
GTCGGAAC	0.217
GAAGGGAA	-0.203
AATGGCCA	-0.256
CCCGTTAA	-0.0453
AGGAACTA	-0.103
AGTCCAGG	-0.206
AAACCGGG	0.0839
CCGATGCA	0.157
GGTGGGAC	-0.349
ATGCCGTC	0.0209
CCGGGGAA	0.267
ACATGCTG	-0.257
AGCTACCT	-0.0785

Sequence	PBM E-score
TCGGCTAA	0.313
CAGCTACC	-0.113
ACGAATAA	0.0316
TACGGAAA	0.362
GTCTTTCA	-0.0723
CGCGGAGA	0.308
CCGGTTGC	0.355
AATTCCAA	0.116
CAGATCCC	-0.21
ACTGTTGA	-0.0706
CTCTTTCC	-0.089
ACCGAACT	0.306
AGTCCGAC	-0.14
TATTCCGA	0.389
ATTTATCA	0.258
CCGGCCAC	0.24
AAGCCGTA	0.224
AGCCATCG	-0.189
GGGGGGAC	-0.445
CTGCAACA	0.152
AATGTCCG	0.283
ATATTATG	0.261
AAGGTGTA	-0.105
ACTAGGAA	-0.177
CCCGAAAC	0.0699

Sequence	PBM E-score
AGTGCCGC	0.123
GTCGGGAA	0.0333
AGATTCCT	-0.215
AACAGCTG	0.0223
TTGATAAA	0.329
GAGGAGCA	-0.0781
AATATTCG	0.0897
AGGATAAC	-0.197
CATAATAA	0.0808
AGTTCCAG	-0.101
CCCGAGGC	-0.013
CGCGGAGC	0.171
CAAGCCCA	-0.326
AAAGCGTT	-0.0919
ACAGCGGA	0.0362
TGAGCACA	0.0117
CTTCAAGA	0.171
ATGGAAAA	0.158
GAACATTC	0.102
CGCGTTGA	-0.00366
ACTTTTTG	0.154
CTCTCGTA	-0.204
CCGGCGCC	0.354
CGCTATGA	-0.0231
ACCGGACC	0.29

Sequence	PBM E-score
AACGGACC	0.185
AGAGCCGA	0.26
CAAGGGTA	-0.254
ATTCTCGC	-0.192
GCCCAGTA	-0.14
ACCGGATC	0.229
ACAGCCGA	0.0776
CGGTAAAG	0.314
ATTTGATG	0.115
GTCGGCAC	0.1
AACCGAGC	0.323
GTTAGAAA	0.184
CAAGCTGG	-0.129
CTGGCTCA	-0.00502
AGGGATGA	-0.133
ACTGCAAA	0.0905
CCATCCGA	0.0749
CCCTCCGG	0.1
GCGGATGA	0.125
CTTTACCC	0.00954
ACCCGCGA	-0.0511
ACTTCTAG	-0.28
AGAGTGGC	-0.217
GACCTAAA	0.0912
CAAGCCGC	-0.0146

Sequence	PBM E-score
AGACCGGC	0.128
CCGGATGC	0.331
AACATCAA	0.156
TGACTGAA	-0.14
CGGACCGA	0.402
CACCCGTG	-0.169
AAACGGTA	0.163
AACCGGTA	0.0801
CTTTAATA	0.245
AGTGGCCC	-0.153
AGGCCGTA	0.178
GCAGGATA	-0.168
CAGCCTCG	-0.0314
GCTGGAAA	0.133
CCGGTAAG	0.369
ATACTCCA	-0.081
CCACGGAG	0.0656
ATACCGAA	0.322
ATGGACAT	0.0596
AGTTAACC	-0.0162
CAGGCCCA	-0.211
TCAAGCCA	-0.0394
ATTTTTCA	0.169
ATCCGATC	0.235
ACTCGGAC	0.208

Sequence	PBM E-score
AGGCCAAA	0.0579
CGATCACG	0.165
CACGTTCG	-0.203
CGTTACCC	-0.104
AAATGATC	-0.0261
ATATAACA	0.309
CAGTCTCG	-0.0905
ATCCGAAA	0.321
ACAAGTAC	0.00537
CCACCGGA	0.346
AGACGGAA	0.277
GCTTCGGA	0.304
CGGACCAA	0.343
ATCGGAGA	0.216
CCGATTCG	0.358
ACTAGCAC	-0.174
AAATCCGG	0.394
ATACCGGA	0.237
AAACTAGC	-0.093
CGCGGCGC	0.259
TATTAAAA	0.318
CTTCGGGC	-0.0555
CCGCGCGG	0.386
AAGCCGAG	0.286
GTGCCGTA	0.16

Sequence	PBM E-score
AAAATTAC	0.127
AGGAATCA	0.078
AATGAGAT	0.127
GCAGAGCA	0.0245
AATAATAT	0.333
AGCTGGAC	-0.0983
CTATGATA	0.162
GTCCGGTA	0.206
CTCCGAAG	0.303
CCGGAACA	0.435
CAGTCCCA	-0.171
ATATCCGG	0.374
ATCCTCGG	0.218
CGGGAAGC	0.138
CAATATAA	0.243
GGCCGACC	0.028
AATATTAT	0.293
TCGGATAA	0.379
GAGGTGCC	0.0277
CGAGCTCC	0.0493
CTCCGGCA	0.359
GATCCGAA	0.375
GCTATGGA	-0.192
GCCGAACA	0.329
GAATCGGA	0.318

Sequence	PBM E-score
CCCGGATA	0.286
AGCTCGGA	0.159
CCGGATCA	0.328
GCATTAAA	0.149
ACACTGCT	-0.244
GCGGCGGA	0.193
CCCGGCCA	0.209
AAGCCGGC	0.374
TCCGCGAA	0.234
AGATCCGG	0.263
GAATCTAC	0.0543
GCGAGCGC	0.0998
GATCGGAA	0.279
TCCGAGCA	0.329
TGGAACAA	0.195
ATCCGGAG	0.398
AAGGTCGG	-0.018
ATTTCCAG	0.0278
ATACGGCC	0.153
GTTCGGGA	0.226
CGTGCGCC	0.0367
GCTGCCGA	0.292
ATGATCAC	-0.0394
GCGAATGA	0.149
CCGGTAGA	0.264

Sequence	PBM E-score
CCCGGCAA	0.335
CCGAGCCG	0.352
AAGCCGGA	0.411
AACCGGCC	0.318
CGTAAGCA	-0.252
CAAGTGCC	-0.126
GGTATCAA	-0.0802
CCGCGGAC	0.295
ACGGAACA	0.303
GGCCGGGA	0.292
TAAATTCA	-0.0563
CGGAACAC	0.356
ATCGCGGA	-0.00991
CCGCCGCG	0.172
GACCATCC	-0.237
CCGTTCAA	0.197
CGCCGGAC	0.28
GCTACAGA	-0.185
AGTATCCA	-0.00531
AAGTCTAA	-0.093
GCGGAACC	0.268
CGGCTAAA	0.327
ATAGTCGA	0.0238
ACGGAACC	0.329
